In PubChem BioAssay AID1159580 (chemical genetic matrix, 2015):
About 2,000 (36%) of roughly 5,500 compounds were called active. Another 18% or so got no clear call; they are omitted. Cut-off read from the data, not from the text of the source: active = normalized growth mostly below about 0.91 (no sharp cut-off); inconclusive = no clear call, values can overlap the other calls; inactive = mostly above about 0.92. This is one part of the list.

Assay: chemical genetic growth profiling, strain panel (AID 1159580);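 note: tested at 20 µM; growth read once vehicle control cultures reached saturation at 30 °C; 1 = growth at the plate median or of vehicle wells; lower values mean less growth of the strain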
Settings: growth OD

Measured: normalized growth

CCOC(=O)[C@H](CCc1ccccc1)N[C@@H](C)C(=O)N1Cc2ccccc2C[C@H]1C(=O)O
inactive: S. cerevisiae deletion strains, locus YJR043C, strain POL32, active compounds read low 1.02 | S. cerevisiae deletion strains, locus YJR066W, strain TOR1, active compounds read low 0.98 | S. cerevisiae deletion strains, locus YKL009W, strain mrt4, active compounds read low 0.994 | S. cerevisiae deletion strains, locus YKL068W, active compounds read low 1 | S. cerevisiae deletion strains, locus YKL085W, strain MDH1 (second series), active compounds read low 1.01 | S. cerevisiae deletion strains, locus YKL085W, strain MDH1, active compounds read low 1.01 | S. cerevisiae deletion strains, locus YKL160W, strain elf1, active compounds read low 0.975 | S. cerevisiae deletion strains, locus YKL190W, strain CNB1, active compounds read low 1.01 | S. cerevisiae deletion strains, locus YKR001C, strain vps1, active compounds read low 0.986 | S. cerevisiae deletion strains, locus YKR026C, strain gcn3, active compounds read low 0.994 | S. cerevisiae deletion strains, locus YKR091W, strain srl3, active compounds read low 1 | S. cerevisiae deletion strains, locus YLL001W, strain dnm1, active compounds read low 0.998 | S. cerevisiae deletion strains, locus YLL026W, active compounds read low 1.01 | S. cerevisiae deletion strains, locus YLL041C, strain sdh2, active compounds read low 0.998 | S. cerevisiae deletion strains, locus YLR027C, strain aat2, active compounds read low 0.994 | S. cerevisiae deletion strains, locus YLR039C, strain RIC1, active compounds read low 1.05 | S. cerevisiae deletion strains, locus YLR058C, strain SHM2, active compounds read low 1.01 | S. cerevisiae deletion strains, locus YLR102C, strain apc9, active compounds read low 1.01 | S. cerevisiae deletion strains, locus YLR113W, strain HOG1, active compounds read low 0.963 | S. cerevisiae deletion strains, locus YLR221C, strain rsa3, active compounds read low 1.02 | S. cerevisiae deletion strains, locus YLR258W, strain gsy2, active compounds read low 0.999 | S. cerevisiae deletion strains, locus YLR262C, strain YPT6 (second series), active compounds read low 0.995 | S. cerevisiae deletion strains, locus YLR262C, strain YPT6, active compounds read low 1.07 | S. cerevisiae deletion strains, locus YLR268W, strain sec22, active compounds read low 1 | S. cerevisiae deletion strains, locus YLR320W, strain mms22, active compounds read low 0.996 | S. cerevisiae deletion strains, locus YLR330W, strain CHS5, active compounds read low 1 | S. cerevisiae deletion strains, locus YLR342W, strain FKS1 (second series), active compounds read low 1.02 | S. cerevisiae deletion strains, locus YLR342W, strain FKS1, active compounds read low 1.02 | S. cerevisiae deletion strains, locus YLR357W, strain rsc2, active compounds read low 0.975 | S. cerevisiae deletion strains, locus YLR370C, strain arc18, active compounds read low 0.985 | S. cerevisiae deletion strains, locus YLR371W, strain rom2, active compounds read low 1.01 | S. cerevisiae deletion strains, locus YLR384C, strain iki3, active compounds read low 1.01 | S. cerevisiae deletion strains, locus YLR418C, strain cdc73, active compounds read low 1 | S. cerevisiae deletion strains, locus YML016C, strain PPZ1, active compounds read low 1 | S. cerevisiae deletion strains, locus YML032C, strain rad52, active compounds read low 1 | S. cerevisiae deletion strains, locus YML120C, strain ndi1, active compounds read low 0.996 | S. cerevisiae deletion strains, locus YML124C, strain tub3, active compounds read low 1.01 | S. cerevisiae deletion strains, locus YMR058W, strain fet3, active compounds read low 1.01 | S. cerevisiae deletion strains, locus YMR078C, strain ctf18, active compounds read low 1 | S. cerevisiae deletion strains, locus YMR125W, strain sto1, active compounds read low 0.989 | S. cerevisiae deletion strains, locus YMR129W, active compounds read low 0.989 | S. cerevisiae deletion strains, locus YMR205C, strain PFK2, active compounds read low 1 | S. cerevisiae deletion strains, locus YMR223W, strain ubp8, active compounds read low 1.02 | S. cerevisiae deletion strains, locus YMR231W, strain pep5, active compounds read low 0.999 | S. cerevisiae deletion strains, locus YMR307W, strain GAS1, active compounds read low 0.979 | S. cerevisiae deletion strains, locus YNL067W, strain RPL9B, active compounds read low 0.995 | S. cerevisiae deletion strains, locus YNL071W, strain lat1, active compounds read low 0.998 | S. cerevisiae deletion strains, locus YNL183C, strain NPR1, active compounds read low 0.949 | S. cerevisiae deletion strains, locus YNL209W, strain ssb2, active compounds read low 0.994 | S. cerevisiae deletion strains, locus YNL233W, strain BNI4, active compounds read low 0.994 | S. cerevisiae deletion strains, locus YNL248C, strain rpa49, active compounds read low 0.957 | S. cerevisiae deletion strains, locus YNL250W, strain rad50, active compounds read low 1.01 | S. cerevisiae deletion strains, locus YNL271C, strain bni1, active compounds read low 1.02 | S. cerevisiae deletion strains, locus YNL298W, strain CLA4, active compounds read low 1.01 | S. cerevisiae deletion strains, locus YNL307C, strain MCK1, active compounds read low 1.02 | S. cerevisiae deletion strains, locus YNL322C, strain KRE1 (second series), active compounds read low 0.996 | S. cerevisiae deletion strains, locus YNL322C, strain KRE1, active compounds read low 1.01 | S. cerevisiae deletion strains, locus YNR049C, strain mso1, active compounds read low 1 | S. cerevisiae deletion strains, locus YNR052C, strain pop2, active compounds read low 1.01 | S. cerevisiae deletion strains, locus YOL006C, strain TOP1, active compounds read low 0.987 | S. cerevisiae deletion strains, locus YOL012C, strain htz1 1.52 | S. cerevisiae deletion strains, locus YOL147C, strain pex11, active compounds read low 1.01 | S. cerevisiae deletion strains, locus YOR001W, strain rrp6, active compounds read low 1.01 | S. cerevisiae deletion strains, locus YOR061W, strain CKA2, active compounds read low 1.01 | S. cerevisiae deletion strains, locus YOR069W, strain VPS5, active compounds read low 1 | S. cerevisiae deletion strains, locus YOR070C, strain gyp1, active compounds read low 1.01 | S. cerevisiae deletion strains, locus YOR080W, strain dia2, active compounds read low 1.01 | S. cerevisiae deletion strains, locus YOR083W, strain WHI5, active compounds read low 0.963 | S. cerevisiae deletion strains, locus YOR106W, strain vam3, active compounds read low 0.989 | S. cerevisiae deletion strains, locus YOR136W, strain idh2, active compounds read low 1.01 | S. cerevisiae deletion strains, locus YOR144C, strain elg1, active compounds read low 1.01 | S. cerevisiae deletion strains, locus YOR184W, strain ser1, active compounds read low 1 | S. cerevisiae deletion strains, locus YOR231W, strain MKK1, active compounds read low 0.974 | S. cerevisiae deletion strains, locus YOR265W, strain rbl2, active compounds read low 1.02 | S. cerevisiae deletion strains, locus YOR270C, strain vph1, active compounds read low 0.853 | S. cerevisiae deletion strains, locus YOR290C, strain snf2, active compounds read low 0.972 | S. cerevisiae deletion strains, locus YOR316C, strain cot1, active compounds read low 1.02 | S. cerevisiae deletion strains, locus YPL051W, strain arl3, active compounds read low 0.995 | S. cerevisiae deletion strains, locus YPL078C, strain atp4, active compounds read low 0.98 | S. cerevisiae deletion strains, locus YPL106C, strain sse1, active compounds read low 1 | S. cerevisiae deletion strains, locus YPL240C, strain hsp82, active compounds read low 1.02 | S. cerevisiae deletion strains, locus YPL241C, strain CIN2, active compounds read low 1.01 | S. cerevisiae deletion strains, locus YPL256C, strain CLN2, active compounds read low 0.962 | S. cerevisiae deletion strains, locus YPR119W, strain clb2, active compounds read low 1 | S. cerevisiae deletion strains, locus YPR141C, strain kar3, active compounds read low 1.01 | S. cerevisiae deletion strains, locus YPR163C, strain tif3, active compounds read low 1.01 | S. cerevisiae deletion strains, locus YPR167C, strain met16, active compounds read low 1.01 | S. cerevisiae deletion strains, strain wtn01, active compounds read low 1 | S. cerevisiae strains, strain wild type, active compounds read low 1.01
